For assay [1], the system named is TRPC4 beta (transient receptor potential cation channel C4), mouse. Nature of the assay: activators of mouse TRPC4 channel, confirmation, cell-based, Fluo4 calcium, HEK293 TRPC4beta/mu-opioid, duplicates, 10 µM (AID 2426;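 active = fluorescence ratio normalized to control raised more than 50% in primary screen plus both repeat runs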;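 as to activation: percent rise of integrated ratio over buffer wells lacking compound which define 0%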). Particulars: Fluo4 calcium fluorescence, at 10 µM; hits give high values.
For assay [2], the system named is transient receptor potential cation channel C4 beta (TRPC4), mouse. Nature of the assay: activators of mouse TRPC4 channel, confirmation, cell-based, second round, Fluo4, HEK293 TRPC4beta/mu-opioid, 1 µM (AID 2461).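 As to activation: 0% = wells without test compound as baseline of integrated fluorescence ratio.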 As to conditions: Fluo4 calcium fluorescence, at 1 µM; hits give high values.
Assay [3] deals with TRPC4 (transient receptor potential cation channel C4 beta), mouse. Nature of the assay: positive allosteric modulators of mouse TRPC4, confirmation, cell-based, second round, Fluo-4, HEK293 TRPC4beta/mu-opioid, 1 µM (AID 2554;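 active = primary screen hit whose fluorescence ratio, in both repeats, exceeds the weak agonist control mean by 3 SD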). As to conditions: DAMGO EC20, Fluo-4 calcium flux, at 1 µM; hits give high values. A general note: Calcium flux is commonly read through the fluorescence of an indicator in the cells.

The subject of assay [4] is TRPC4 beta (transient receptor potential cation channel C4), mouse. In words: positive allosteric modulators of mouse TRPC4, confirmation, cell-based, Fluo-4, HEK293 TRPC4beta/mu-opioid (AID 2555;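 active = primary screen hit whose calcium fluorescence ratio, in both repeats, exceeds the weak agonist control mean by 3 SD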). Particulars: DAMGO EC20, Fluo-4 calcium flux, at 10 µM; hits give high values.
The target in assay [5] is Short transient receptor potential channel 4 (Mus musculus) (UniProt Q9QUQ5). In words: inhibitors of mouse TRPC4 channel, confirmation, cell-based, Fluo4, HEK293 TRPC4beta/mu-opioid (AID 2636;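 active = calcium signal cut by more than 3 SD below the full-agonist control yet still positive, in both repeats and the earlier primary screen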). Particulars: DAMGO, Fluo4 calcium flux, at 10 µM; hits give high values.
Assay [6] has the same target. In words: inhibitors of mouse TRPC4 channel, confirmation, cell-based, second round, Fluo4, HEK293 TRPC4beta/mu-opioid, 1 µM (AID 2637;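 active = calcium signal ratio cut to more than 3 SD under the fully stimulated control mean yet still positive, in both repeats and the primary screen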). As to conditions: Fluo4 calcium flux, DAMGO, at 1 µM; hits give high values.
Assay [7] shares this target. In words: mouse TRPC4 channel activators, dose response, cell-based, HEK293 TRPC4/mu-opioid, Fluo-4 calcium (AID 434937;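 active = primary screen activator hit with a dose response curve and TRPC4 channel activation at any tested dose; inactive = no activation, no dose response, or not a primary hit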).
Assay [8] has the same target. In words: TRPC4 positive allosteric modulators, dose response, cell-based, HEK293 TRPC4/mu-opioid, Fluo-4 calcium, EC20 DAMGO (AID 434941;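 active = earlier screen potentiator hit that boosts the TRPC4 ion channel at some dose, with a dose response; inactive = no potentiation, no dose response, or not a prior hit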;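 also: calcium entry triggered by an EC20 dose of DAMGO at the co-expressed mu-opioid receptor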).
The target is the same in assay [9]. In words: mouse TRPC4 channel inhibitors, dose response, cell-based, HEK293 TRPC4/mu-opioid, Fluo-4 calcium (AID 434942;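 active = primary screen inhibitor hit that blocks the TRPC4 channel at some tested dose, yielding a dose curve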).
Assay [10] deals with Short transient receptor potential channel 6 (Mus musculus) (UniProt Q61143). In words: inhibition of mouse TRPC6 channel, confirmation, selectivity assay for TRPC4 inhibitor project, cell-based, HEK293, membrane potential dye, duplicate (AID 434948;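 active = active in primary screen and both duplicates, each dropping signal beyond three positive-control SD with fluorescence still positive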). Particulars: HEK293 TRPC6, membrane potential dye fluorescence, at 10 µM, stimulated with maximal-effect acetylcholine; hits give high values.

Assay [11] has the same target. Nature of the assay: activation of mouse TRPC6 channel, confirmation, selectivity assay for TRPC4 activator project, cell-based, HEK293, membrane potential dye, duplicate (AID 434950;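 active = membrane potential signal rise above negative control mean plus 3 SD in both duplicates, also active in the earlier TRPC4 screen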;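 as to activation: 0% = buffer only wells and 100% = acetylcholine maximal-effect wells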). As to conditions: HEK293 TRPC6, membrane potential fluorescence, at 10 µM; hits give high values.
For assay [12] the target is unchanged. In words: TRPC6 potentiation by TRPC4 potentiator hits, confirmation, selectivity assay for TRPC4 potentiator project, HEK293 cells, membrane potential dye, duplicate (AID 434952;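 active = compound raising the membrane signal above positive-control mean plus 3 SD in both repeats, and a primary screen hit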). Particulars: HEK293 TRPC6, membrane potential dye fluorescence, at 10 µM, maximal acetylcholine added after compound; hits give high values.
The target in assay [13] is Short transient receptor potential channel 4 (Mus musculus) (UniProt Q9QUQ5). In words: calcium flux activators in TRPC4/5HT1a cells, counter-screen for TRPC4 activator project, cell-based, second counter screen, HEK293 TRPC4/5HT1a, Fluo-4 (AID 434977;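 active = calcium signal rise above buffer-control mean plus 5 SD in both duplicates, and also a hit in the primary screen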;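 as to activation: plate controls were assay buffer for no effect and maximal serotonin response for full effect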). As to conditions: Fluo-4 calcium flux, at 10 µM; hits give high values.
Assay [14] can be described thus: calcium flux inhibitors in TRPC4/5HT1a cells, confirmation, counter-screen for TRPC4 inhibitor project, cell-based, second counter screen, HEK293 TRPC4/5HT1a, Fluo-4 (AID 434978;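 active = primary screen active whose calcium signal fell more than 3 SD beyond the full-serotonin control mean in both duplicate plates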;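 as to outcome: serotonin given first at submaximal then at maximal dose after compound preincubation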). As to conditions: Fluo-4 calcium flux, at 10 µM, serotonin added to trigger calcium flux; hits give high values.
Assay [15] has as its system TRPC4 (mouse), co-expressed with 5HT1a in HEK293. In words: calcium flux potentiators in TRPC4/5HT1a cells, confirmation, counter-screen for TRPC4 potentiator project, cell-based, second counter screen, HEK293 TRPC4/5HT1a, Fluo-4 (AID 434979;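 active = signal rise over 3 SD above mean of control wells given weak agonist, in both repeats and first screen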). As to conditions: Fluo-4 calcium flux, at 10 µM, serotonin added at its EC20 dose; hits give high values.
A short description of assay [16]: calcium flux activation in mu-opioid HEK293 cells, confirmation, counter-screen for TRPC4 activator project, cell-based, HEK293 mu-opioid receptor line (AID 449723;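 active = hit in primary screen, with calcium signal over 5 SD above buffer well mean in both duplicates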;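 also: counter screen cells carry the mu-opioid receptor alone and lack TRPC4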). As to conditions: Fluo-4 calcium fluorescence, at 10 µM; hits give high values.
Assay [17] is described as follows: calcium flux enhancement in mu-opioid HEK293 cells, confirmation, counter-screen for TRPC4 allosteric potentiator project, cell-based, HEK293 mu-opioid receptor line (AID 449724;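 active = calcium signal rise more than 3 SD above the low-dose agonist control mean, in both duplicate plates and the primary screen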;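 also: HEK293 cells carrying mu-opioid receptor only with no TRPC4 channel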). As to conditions: Fluo-4 calcium flux, at 10 µM, compound added before EC20 DAMGO stimulus; hits give high values.

The inhibition is the drop in the measured response relative to a control, in per cent.

For part of these data: Results with a measured potency or affinity are listed apart. Active and inactive are the calls of the source.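 The calls were made as follows, unless noted: active = primary screen active and over 50% activation in each of two duplicate runs; inactive = the rest.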

Chain of Short transient receptor potential channel 6 (Mus musculus) (Q61143 whole entry, looked up): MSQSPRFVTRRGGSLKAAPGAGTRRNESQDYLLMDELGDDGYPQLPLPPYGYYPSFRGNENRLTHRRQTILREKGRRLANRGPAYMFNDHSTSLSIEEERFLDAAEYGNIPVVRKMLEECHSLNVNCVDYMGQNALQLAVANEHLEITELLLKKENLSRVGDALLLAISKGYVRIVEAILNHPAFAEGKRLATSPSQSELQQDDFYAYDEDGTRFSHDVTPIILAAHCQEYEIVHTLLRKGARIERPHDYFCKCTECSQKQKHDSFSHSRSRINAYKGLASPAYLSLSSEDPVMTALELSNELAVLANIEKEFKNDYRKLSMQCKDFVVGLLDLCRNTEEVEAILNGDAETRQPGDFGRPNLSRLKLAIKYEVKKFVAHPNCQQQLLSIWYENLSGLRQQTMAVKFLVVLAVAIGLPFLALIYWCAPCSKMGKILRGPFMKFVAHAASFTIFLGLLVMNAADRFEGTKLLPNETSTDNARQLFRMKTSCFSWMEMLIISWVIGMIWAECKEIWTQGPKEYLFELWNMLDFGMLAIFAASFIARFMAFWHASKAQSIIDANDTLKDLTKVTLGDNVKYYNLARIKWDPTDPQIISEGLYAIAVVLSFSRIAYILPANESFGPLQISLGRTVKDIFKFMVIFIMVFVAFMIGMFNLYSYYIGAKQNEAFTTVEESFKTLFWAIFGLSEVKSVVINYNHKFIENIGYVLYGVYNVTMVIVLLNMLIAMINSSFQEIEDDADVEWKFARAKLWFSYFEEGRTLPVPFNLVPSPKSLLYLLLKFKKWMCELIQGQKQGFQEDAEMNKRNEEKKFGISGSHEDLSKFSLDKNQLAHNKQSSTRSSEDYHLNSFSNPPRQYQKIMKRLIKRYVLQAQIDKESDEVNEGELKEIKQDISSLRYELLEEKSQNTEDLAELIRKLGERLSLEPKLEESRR
Chain of Short transient receptor potential channel 4 (Mus musculus) (Q9QUQ5 whole entry, looked up): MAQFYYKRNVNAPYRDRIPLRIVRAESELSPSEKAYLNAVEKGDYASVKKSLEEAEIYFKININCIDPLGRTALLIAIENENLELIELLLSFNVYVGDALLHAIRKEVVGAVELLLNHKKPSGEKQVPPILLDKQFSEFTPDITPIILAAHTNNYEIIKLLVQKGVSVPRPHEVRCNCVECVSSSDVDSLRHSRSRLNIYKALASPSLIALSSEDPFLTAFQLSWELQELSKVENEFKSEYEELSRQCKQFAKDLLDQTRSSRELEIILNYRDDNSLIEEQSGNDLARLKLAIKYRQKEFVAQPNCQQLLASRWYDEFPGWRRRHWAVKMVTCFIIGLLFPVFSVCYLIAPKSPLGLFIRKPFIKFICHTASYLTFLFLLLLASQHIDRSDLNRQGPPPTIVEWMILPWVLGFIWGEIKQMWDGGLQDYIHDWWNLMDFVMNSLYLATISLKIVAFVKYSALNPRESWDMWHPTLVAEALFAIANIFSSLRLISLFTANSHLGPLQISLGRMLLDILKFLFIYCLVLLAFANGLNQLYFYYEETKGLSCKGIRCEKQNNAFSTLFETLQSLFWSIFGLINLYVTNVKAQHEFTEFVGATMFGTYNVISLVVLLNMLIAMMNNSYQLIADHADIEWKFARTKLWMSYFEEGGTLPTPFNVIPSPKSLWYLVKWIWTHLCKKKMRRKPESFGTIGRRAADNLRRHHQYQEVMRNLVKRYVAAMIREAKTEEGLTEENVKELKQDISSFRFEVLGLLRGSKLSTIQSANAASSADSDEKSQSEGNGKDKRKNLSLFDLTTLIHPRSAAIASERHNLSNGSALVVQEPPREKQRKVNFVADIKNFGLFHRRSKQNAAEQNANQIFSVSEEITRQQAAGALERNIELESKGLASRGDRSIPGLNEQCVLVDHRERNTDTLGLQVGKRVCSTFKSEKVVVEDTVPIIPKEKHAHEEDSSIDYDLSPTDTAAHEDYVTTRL

On to `CCOc1ccc(OCC(O)CNC2CCN(Cc3ccccc3)CC2)cc1` (stereo not given), for which the activation in assay [1] is 144% (active); in [2], 94% (active); in assay [11], 83% (active); in [13] it was 35.4% (active). Besides, the outcome in [3], in assay [4], in assay [6], in assay [7], in [8] and in [9] was inactive. Moreover, the result in assay [12], in assay [15], in assay [16] and in [17] was inactive. The inhibition in assay [5] is 36% (active); in assay [10] it was 34.5% (active); in assay [14], 25.6% (active).

As for `Cc1cc(Cl)ccc1OC(C)C(=O)Nc1ccccc1N1CCOCC1` (stereo not given), the outcome in [1], in [2], in [3], in assay [5], in [6] and in [7] was inactive. The result in [8], in [9], in assay [10], in [11], in assay [12] and in [13] was inactive. Further, the outcome in [14], in assay [15] and in assay [16] was inactive. Further, the potentiation in assay [4] is 25% (active). Moreover, the activation in assay [17] was 1140% (active).

In the case of `O=C1CC2(CCN(S(=O)(=O)c3ccccc3F)CC2)Oc2ccccc21`, the result in assay [1], in [2], in assay [3], in [5], in assay [6] and in assay [7] was inactive. The outcome in assay [8], in assay [9], in assay [10], in assay [11], in assay [12] and in [13] was inactive. Moreover, the outcome in [14], in assay [16] and in [17] was inactive. The figures for the potentiation in assay [4] and in assay [15] were 21% (active) and 34.2% (active), respectively.

As for `CC(C)(C)c1ccc(-c2nnc3sc(-c4ccccn4)nn23)cc1`, the outcome in assay [1], in assay [2], in [3], in assay [5], in [6] and in assay [7] was inactive. For the same compound, the outcome in assay [8], in [9], in assay [10], in assay [11], in assay [12] and in assay [13] was inactive. The result in assay [14], in assay [15], in assay [16] and in [17] was inactive. Moreover, in assay [4], the potentiation was 68% (active).

In the case of `CCN(CC)CCOC(=O)c1cccc(Br)c1`, the outcome in [1], in assay [2], in [5], in assay [6], in assay [7] and in [8] was inactive. For the same compound, the result in assay [9], in [10], in [11], in assay [12], in assay [13] and in assay [14] was inactive. For the same compound, the outcome in assay [16] and in assay [17] was inactive. Moreover, the figures for the potentiation in [3], in assay [4] and in assay [15] were 14% (active), 12% (active) and 8.39% (active), respectively.

Take `CCn1c2ccc(F)cc2c2nnc(NN)nc21`: the outcome in assay [1], in assay [2], in assay [5], in assay [6], in assay [7] and in assay [8] was inactive. The result in assay [9], in [10], in assay [11], in [12], in [13] and in assay [14] was inactive. In addition, the result in assay [15], in assay [16] and in [17] was inactive. For the same compound, the potentiation was 27% (active) in assay [3] and 73% (active) in assay [4].

Turning to `O=C(NC1CCN(Cc2ccccc2)CC1)c1cccc(S(=O)(=O)Nc2cc(C(F)(F)F)ccc2Cl)c1`, the outcome in [1], in assay [2], in assay [4], in assay [5], in [6] and in assay [7] was inactive. Besides, the outcome in assay [8], in assay [9], in assay [10], in assay [11], in assay [12] and in [13] was inactive. The outcome in assay [14], in assay [16] and in [17] was inactive. Besides, the potentiation in [3] was 13% (active); in assay [15], 22.2% (active).

In the case of `CN(C)CCCOC(=O)c1ccc(Cl)cc1Cl`, the result in assay [1], in assay [2], in assay [5], in [6], in assay [7] and in assay [8] was inactive. In addition, the result in assay [9], in [10], in assay [11], in assay [12], in assay [13] and in assay [14] was inactive. The outcome in [16] and in [17] was inactive. Further, the figures for the potentiation in assay [3], in assay [4] and in assay [15] were 16% (active), 8% (active) and 18.3% (active), respectively.

Regarding `COc1ccc(C(=O)CN2CCN(CCN3C(=O)c4cccc5cccc(c45)C3=O)CC2)cc1`, the result in [1], in [2], in assay [5], in [6], in [7] and in [8] was inactive. Besides, the outcome in assay [9], in assay [10], in [11], in assay [12], in [13] and in assay [14] was inactive. Moreover, the outcome in assay [16] and in [17] was inactive. Besides, the potentiation in assay [3] is 21% (active); in assay [4] it was 29% (active); in assay [15], 18.9% (active).

As to `COc1ccccc1CCc1nnc(CCC(=O)NCCCOc2cccnc2)o1`, the outcome in assay [1], in assay [2], in [3], in assay [4], in [6] and in assay [7] was inactive. Moreover, the result in assay [8], in [9], in assay [10], in assay [11], in [12] and in assay [13] was inactive. The result in [14], in [15], in assay [16] and in assay [17] was inactive. Besides, the inhibition in assay [5] is 48% (active).

For `Cn1c(=O)cc(OCCCC(=O)NCCCN2CCN(Cc3ccccc3)CC2)c2ccccc21`, the result in assay [1], in assay [2], in assay [5], in [6], in assay [7] and in assay [8] was inactive. For the same compound, the result in assay [9], in assay [10], in assay [11], in assay [12], in [13] and in [14] was inactive. Also, the result in assay [16] and in assay [17] was inactive. In addition, the figures for the potentiation in [3], in assay [4] and in [15] were 19% (active), 19% (active) and 21% (active), respectively.

For the compound `O=C(Nc1nc2c(s1)CN(Cc1ccccc1)CC2)c1c(F)cccc1F`, the outcome in [1], in [2], in assay [3], in assay [5], in assay [6] and in assay [7] was inactive. The result in assay [8], in [9], in assay [10], in assay [11], in assay [12] and in assay [13] was inactive. The result in [14], in [16] and in [17] was inactive. The potentiation in [4] is 10% (active); in assay [15] it was 14% (active).

Turning to `CC(C)Oc1ccccc1C1CC(=O)Nc2cc3c(cc21)OCCO3` (stereo not given), the outcome in assay [1], in assay [2], in assay [3], in [5], in assay [6] and in assay [7] was inactive. Also, the outcome in assay [8], in assay [9], in assay [10], in assay [11], in assay [12] and in assay [13] was inactive. Further, the result in assay [14], in assay [16] and in [17] was inactive. The values for the potentiation in assay [4] and in [15] were 44% (active) and 96.2% (active), respectively.

With `C/C(=N/OCO/N=C(/C)c1ccc(F)cc1)c1ccc(F)cc1`, the outcome in assay [1], in [2], in assay [3], in [4], in [5] and in [6] was inactive. For the same compound, the outcome in [7], in assay [8], in assay [9], in assay [10], in assay [11] and in assay [12] was inactive. Also, the outcome in [13], in assay [14], in [15], in assay [16] and in assay [17] was inactive.

As to `CCOc1ccc(Nc2nc(Cc3nnc(SCC(=O)c4ccc(C)cc4)o3)cs2)cc1`, the outcome in assay [1], in [2], in assay [3], in assay [4], in [5] and in [6] was inactive. Besides, the result in assay [7], in [8], in assay [9], in assay [10], in assay [11] and in [12] was inactive. For the same compound, the result in assay [13], in assay [14], in [16] and in assay [17] was inactive. For the same compound, in [15], the potentiation is 8.2% (active).

These data come from PubChem BioAssay.
